Measured values as given in PubChem BioAssay (NCI).
The panel holds about 83,000 compounds, 20% with a hit somewhere; the sample as a whole holds those more often.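 Negative percent growth values reflect cell death: -40 means 40% of the cells present at the start died, and -100 means all died.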 Active and inactive are the calls of the source. Rule for the calls: active = growth percent below 10; inactive = the rest.

Assays:
Experiment in all cases: NCI-60 one-dose screen, 48 h (100 = growth as untreated, 0 = no growth, -100 = all killed)
Conditions in all cases: 10 µM unless noted
[1] = test system: NCI-H23 lung
[2] = test system: NCI-H322M lung
[3] = test system: HOP-62 NSCLC
[4] = test system: NCI-H460 lung
[5] = test system: HOP-92 NSCLC
[6] = test system: NCI-H522 lung
[7] = test system: A549/ATCC NSCLC
[8] = test system: 786-0 renal
[9] = test system: COLO 205 colon

Measured: growth

COc1cc(OC)c2sc(-c3ccc(-n4cncc4-c4ccc(OC)c(OC)c4)cc3)nc2c1
inactive: [1] 66.1% | [2] 92.3% | [3] 83.2% | [4] 23.3% | [5] 39.4% | [6] 50.5% | [7] 45.6% | [8] 74.5%

O=C1/C(=C/c2ccccc2Br)COc2ccc(O)c(O)c21
inactive: [1] 46.5% | [4] 14.3% | [5] 36.9% | [7] 35.1% | [9] 82.2%
active: [3] -5.9% | [6] -45.2% | [8] -41.6%

C[C@]12C=CC(=O)C=C1CCC1C2[C@@H](O)C[C@@]2(C)C1CC[C@]2(O)C(=O)COC(=O)CCC(=O)O (some centres not stated)
inactive: [1] 106% | [2] 106% | [3] 121% | [4] 103% | [5] 87.1% | [6] 103% | [7] 71.3% | [8] 102% | [9] 124%

O=C1/C(=C/c2ccc(Cl)cc2)COc2ccc(O)c(O)c21
inactive: [1] 42.3% | [2] 37.5% | [4] 31.1% | [7] 42.9% | [9] 27.7%
active: [3] -22.7% | [6] -60.9% | [8] -80.8%

COc1ccc2c3c([nH]c2c1)C(=O)c1nc(C)ccc1C3=O
active: [1] 3.17% | [4] -34.9% | [7] -11.9%
inactive: [2] 43.4% | [3] 46.6% | [5] 86% | [6] 56% | [8] 79.7% | [9] 63.2%

CC1=C(Nc2ccc(N3CCN(C)CC3)cc2)C(=O)c2cncnc2C1=O
active: [5] -28.6%
inactive: [1] 72.6% | [2] 101% | [3] 107% | [4] 25.2% | [6] 84.9% | [7] 92.6% | [8] 107% | [9] 124%

N#CC1=C(c2ccc(Cl)cc2)Nc2c(c(-c3ccc(Cl)cc3)nn2-c2ccccc2)C12C(=O)Nc1ccc(Cl)cc12 (configuration not stated)
inactive: [1] 42.3% | [2] 83.3% | [3] 65% | [4] 35.5% | [6] 25.7% | [7] 31% | [8] 59.1% | [9] 51%
active: [5] -3.13%

CC1(C)CC[C@]2(c3nnc(-c4ccncc4)o3)CC[C@H]3C(=CC[C@H]4[C@@]3(C)CC[C@H]3C(C)(C)C(=O)CC[C@]43C)[C@@H]2C1
inactive: [1] 71.7% | [2] 94.4% | [3] 85.7% | [4] 40.4% | [5] 76% | [6] 64.2% | [7] 73.9% | [8] 66.3% | [9] 67.9%

COC1=CC(c2ccc[nH]2)=N/C1=C\c1[nH]c(C)c(C(=O)OCc2ccccc2)c1C
active: [1] -15.7% | [2] -11% | [3] -43.2% | [4] -11.8% | [5] -26.3% | [6] -59.6% | [7] -26.8% | [8] -49.2% | [9] -82%

COC(=O)c1cc(-c2ccc(OC)cc2)[nH]c1N/N=C/c1c(Cl)cccc1Cl
active: [3] -42.5% | [4] -9.38% | [7] 5.26% | [8] -14% | [9] -23.9%
inactive: [1] 46.1% | [2] 36.1% | [5] 47.4% | [6] 10.5%

CCCc1cc(NC)nc(S(=O)(=O)CC)n1
inactive: [1] 102% | [3] 110% | [4] 110% | [5] 108% | [6] 95.9% | [7] 105% | [8] 101% | [9] 120%

C#CCOc1ccc2ncnc(Nc3ccc(NC(=O)CCl)cc3)c2c1
inactive: [2] 51.6% | [3] 21.4% | [7] 18.7%
active: [1] -39% | [4] -46.4% | [5] -7.62% | [6] -77.9% | [8] -65.3% | [9] -8.04%

N=C(N)c1ccc(-c2ccc(-c3ccc(F)cc3)o2)o1
inactive: [1] 44.8% | [2] 42.4% | [3] 38.1% | [5] 16.2% | [6] 37.4% | [8] 15.4%
active: [4] -13.7% | [7] 1.43% | [9] -76.5%

Cc1cc(Cl)ccc1NC(=O)c1cc2ccccc2cc1O
active: [1] 7.5% | [2] -1.74% | [4] 2.76% | [5] -12.1% | [6] -8.43%
inactive: [7] 20.8% | [8] 28.4% | [9] 99.8%

Fc1ccc(Nc2nc3nonc3nc2Nc2ccc(I)cc2)cc1
active: [1] -19.5% | [2] 1.66% | [3] -23.7% | [4] 2.95% | [5] -25.9% | [6] -20.2% | [7] 2.73% | [8] -11.1% | [9] -64.4%

COCCn1cc(-c2nc(-c3cc4cccnc4n3CCOC)cs2)c2cc(OC)ccc21
inactive: [1] 61.5% | [2] 39.5% | [3] 74.7% | [4] 40.2% | [5] 47.1% | [6] 16.7% | [7] 46% | [8] 58.5% | [9] 44.3%

Cn1c(=O)c2[nH]c(N/N=C/c3ccccc3Br)nc2n(C)c1=O
inactive: [1] 107% | [2] 95.5% | [3] 112% | [4] 110% | [5] 104% | [6] 89.7% | [7] 101% | [8] 96.9% | [9] 137%

COc1cc(-n2cc(-c3cc(O)c(C/C=C(\C)CCC=C(C)C)c(O)c3)nn2)cc2c1O[C@]1(C)CC[C@@H](O)C(C)(C)[C@H]1C2
active: [3] -15.1% | [5] -6.06% | [6] -26.6% | [8] 6.92%
inactive: [1] 26.2% | [2] 35.4% | [4] 10.4% | [7] 10.3% | [9] 12.5%

COc1cc2c(c(OC)c1OC)-c1ccc(OC)c(=O)cc1[C@@H](NC(=O)CCl)CC2
inactive: [2] 52.1% | [3] 40.4% | [5] 10% | [7] 13% | [8] 14.6%
active: [1] 5.73% | [4] -5.39% | [6] -27.4% | [9] -71.9%

CCOC(=O)CSc1ncnc2c1c(-c1ccccc1)c(-c1ccccc1)n2-c1ccc(C)cc1
inactive: [1] 75% | [2] 94.4% | [3] 64.8% | [4] 76.6% | [5] 49.4% | [6] 47.3% | [7] 72.5% | [8] 80.9% | [9] 63.7%

CCNc1cc(-c2cccc(OC(F)(F)F)c2)nc2ccc(N3CCCC3)cc12
inactive: [2] 22.1% | [7] 10.3%
active: [1] 7.13% | [3] -10.1% | [4] 1.03% | [6] -16.8% | [8] -18.4% | [9] -65.9%

C=CCn1cc(-c2nc3ccccc3s2)c2cc(-c3ccc4c5c(cccc35)C(=O)N(N)C4=O)ccc21
inactive: [1] 88.2% | [2] 96.9% | [3] 90.2% | [4] 98.9% | [5] 93.7% | [6] 84.9% | [7] 105% | [8] 99.3% | [9] 109%

Cc1cc(Cl)ccc1Nc1nc(C(F)(F)F)ccc1C(=O)N/N=C/c1ccc([N+](=O)[O-])cc1
active: [1] -1.74% | [2] -18.6% | [3] -33.6% | [4] -34.3% | [6] -13.3% | [7] -15.3% | [8] -61.2% | [9] -65.6%

Cc1cccc2c1NC(=O)C2(c1ccc(O)cc1)c1ccc(O)cc1
active: [9] -4.74%
inactive: [1] 38% | [2] 10.1% | [3] 92% | [4] 103% | [5] 48.7% | [6] 61.4% | [7] 71.6% | [8] 94.8%

COC(=O)c1c2c(c(C)[n+]([O-])c1C)C(=O)C(NCc1ccc(Cl)cc1)=CC2=O
active: [9] 9.79%
inactive: [1] 59% | [2] 64.3% | [3] 78.2% | [4] 51.8% | [5] 107% | [6] 42% | [7] 66.9% | [8] 74%

C#Cc1cccc(Nc2ncnc3ccc(-c4cncc(NS(C)(=O)=O)c4)cc23)c1
inactive: [1] 26.5% | [3] 32% | [4] 51.6% | [7] 48.8% | [8] 40.6% | [9] 17.7%
active: [2] 1.41% | [5] -12.2% | [6] 3.44%
